High-throughput results as filed in PubChem BioAssay.
Only some compounds are listed: those with a hit (about 19% of all), similar ones and a draw of the others.
uPA surface inh = blocks generation of uPA at the cell surface. cell surface uPA generation assay, qHTS. Potency, µM (doses to about 38.3 µM), hits mostly inhibitors. actives 0.31% (n = 330,000); active = well fitted inhibition curve with a large enough effect; inconclusive = small, poorly fitted or top-dose-only effect; inactive = no such curve, though single readings can be large or run the other way; tested in mouse RAW 264.7 cells; note: nearly all actives have a fitted effect of over 55% in size
TDP1 cell noCPT = qHTS for Inhibitors of human tyrosyl-DNA phosphodiesterase 1 (TDP1): qHTS in cells in absence of CPT; DT40 Tdp1-/- hTDP1 cells, no CPT, ATP luminescence, 48 h; Potency, µM (titrated, usually from 46.2 µM), hits mostly inhibitors; actives 15% (n = 420,000); note: nearly all actives have a fitted effect of over 55% in size
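A cellular qHTS used chicken DT40 cells lacking endogenous Tdp1 but carrying stably transfected human TDP1. Compounds were applied without camptothecin, and cell growth kinetics were judged by ATP-dependent luminescence after ≥48 hr.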
HT1080NT lethal = kills 2HG-producing HT-1080-NT fibrosarcoma cells | actives 1.6% (n = 360,000) | AID 686970 | Potency, µM (series often up to 46.1 µM), actives largely listed as cytotoxic | HT-1080-NT fibrosarcoma viability, CellTiter-Glo ATP luminescence, 48 h;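 note: NT is the 2HG producing partner of a matched IDH1 knockdown line; nearly all actives have a fitted effect of over 55% in size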
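Viability of the 2HG-overproducing fibrosarcoma line after 48 hours of compound exposure at 37 degrees C was determined by luminescence with CellTiter-Glo, and concentration-effect curves were then fitted and categorized.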
HT1080 IDH1KD tx = HT-1080 IDH1 knockdown cell toxicity (counter line). HT-1080 IDH1 knockdown viability, ATP luminescence, 48 h. Potency, µM (series often up to 46.1 µM), usual class: cytotoxic. actives 2% (n = 360,000)
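After a 2 h attachment period, IDH1KD HT-1080 cells took pin-transferred compound for 48 h at 37 °C; ATP-based luminescence after 10 min room-temperature reagent incubation reported viability.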
IL1B secr inh = inflammasome signaling inhibition, IL-1 beta readout; THP-1 LPS/ATP IL-1B secretion, AlphaLISA, 16 h; stronger effect = lower value; AID 743279; activity change, % at 57.5 µM; actives 4.7% (n = 360,000); in the data active = activity change below about -50%; inconclusive = mostly about -30% to -49%
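THP-1 cells pretreated 1 hr with compounds (up to 57.5 uM final), then stimulated with LPS (250 ng/mL final) plus ATP (1.25 mM final); secreted IL-1B measured by AlphaLISA after 16 hr, decreased signal indicating inhibition.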
TDP1 cell CPT = DT40-hTDP1 cell growth loss with CPT. chicken DT40 Tdp1-/-;hTDP1 cells + 20 nM CPT, ATP luminescence, 48 h. Potency, µM (highest dose often 46.2 µM), actives largely listed as inhibitors. actives 12% (n = 420,000); note: nearly all actives have a fitted effect of over 55% in size
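Chicken DT40 Tdp1-/- cells complemented with human TDP1, 400 cells/well, exposed to compounds plus 20 nM camptothecin for at least 48 h at 37 C; viability read as ATP content by CellTiter-Glo luminescence.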
Numbers stand for hits; - = inactive; ? = inconclusive; . = no result given; [ ] = dose if it differs, or a comment. Unless noted, calls come from the whole dose curve; as a rule, active = well fitted curve in the direction sought with a large enough effect; inconclusive = small, poorly fitted or top-dose-only effect, or another doubt; inactive = no such curve, though single readings can be large; an effect the other way counts as inactive or inconclusive.

SMILES	uPA surface inh	TDP1 cell noCPT	HT1080NT lethal	HT1080 IDH1KD tx	IL1B secr inh	TDP1 cell CPT
[O-][N+](=NC1C=Cc2ccccc21)C1C=Cc2ccccc21 (configuration not stated)	.	-	.	.	.	-
Cc1c(-c2nsc(NC(=O)c3ccc(Cl)cc3)n2)nnn1-c1ccc(C(C)C)cc1	.	9.2µM	.	.	.	10µM
Cc1ccn2cc(-c3cccc(NS(C)(=O)=O)c3)nc2c1	-	-	-	-	?	-
O=C(Oc1c(Cl)cc(Cl)c2cccnc12)c1cccs1	-	?	20.6µM	20.6µM	-	16.4µM
COc1ccc(/C=C/C(=O)Nc2ccc(-c3nnc4n3CCCCC4)cc2)c(OC)c1	-	2.3µM	-	-	-53	9.2µM
C/C=C/COC(=O)C1=C(C)NC(=O)NC1c1ccc2c(c1)OCO2 (configuration not stated)	-	-	-	-	-	-
CCSc1ncc(Cl)c(C(=O)N(Cc2ccccc2)c2ccc(OC)cc2)n1	.	5.8µM	.	.	.	?
CCOc1cc(C(=O)N/N=C/c2cn(-c3ccccc3)nc2-c2cc3ccccc3o2)cc(OCC)c1OCC	-	13µM	-	-	-	23µM
COc1ccc(C(=O)NNC(=O)c2ccc(F)c(S(=O)(=O)N3CCOCC3)c2)cc1	-	-	-	-	-	-
COc1ccc2c(c1)-c1ccccc1S(=O)(=O)N2C	-	?	-	-	-	?
CCN(Cc1ccccc1)C(=O)C1CCC(CNS(=O)(=O)c2ccc3c(c2)CCCC(=O)N3)CC1 (configuration not stated)	.	16.4µM	.	.	.	?
CCc1cccc(NC(=O)CN2CCCN(Cc3cccc(C)c3)S2(=O)=O)c1	.	29.1µM	.	.	.	?
O=C(CSc1ncnc2sc3c(c12)CCCC3)c1ccccc1	-	?	-	-	-	29µM
S=C(Nc1ccccc1)NC1CCN(Cc2ccccc2)CC1	-	?	-	-	-	-
CCC(=O)c1ccc(OCC(O)Cn2nnc3ccccc32)cc1 (configuration not stated)	-	-	-	-	-	-
Cc1cccc2c1NC(=O)C2(c1ccc(O)cc1)c1ccc(O)cc1	-	-	0.0082µM	0.0082µM	?	-
NC(CO)c1csc(NC(=O)Nc2cccc(Cl)c2)n1 (configuration not stated)	.	-	-	-	-	-
Cc1ccn2c(Nc3c(C)cccc3C)c(-c3ccsc3)nc2c1	.	23µM	.	.	.	21µM
CNc1nc(-c2ccccc2)nnc1C(F)(F)F	-	-	-	-	-	-
CC12CCC(=O)N1C(C(=O)Nc1ccc(S(=O)(=O)N3CCCCC3)cc1)CS2 (configuration not stated)	-	-	-	-	-	-
CN(C(=O)c1cccc(NC(=O)Cc2ccc(NC(=O)C3CCCN(C(=O)CCc4ccccc4)C3)cc2)c1)C1CCCC1 (configuration not stated)	?	16µM	-	-	-	?
Cn1c(=O)n(Cc2ccccc2Cl)c2ccccc21	-	18µM	-	-	-	?
O=C(CCC(=O)N1Cc2ccccc2Oc2ncccc21)NCc1ccccc1Cl	.	?	.	.	.	-
CC(=O)N1CCN(c2nc(-c3ccco3)c3c(c2C#N)CC(C)(C)SC3)CC1	-	23.1µM	-	-	?	?
C=CCc1c(NCCO)nc(C)[nH]c1=O	-	-	-	-	-	-
Cn1c(N)c(C(=O)COC(=O)c2ccc([N+](=O)[O-])o2)c(=O)n(C)c1=O	-	?	?	-	-	18µM
O=C(CSc1nc2ccccc2nc1N1CCCC1)Nc1ccc(Cl)cc1	-	26µM	-	-	-	?
